Source: PubChem BioAssay
LMP1 NFkB inh: Epstein-Barr LMP1 NF-kappaB reporter inhibition; LMP1-induced NF-kappaB luciferase reporter cells, luminescence; inhibition, % at 12.5 µM; 350,000 tested, 0.69% active; in the data active = inhibition above about 41%; inconclusive = no clear call, values can overlap the other calls
MITF act: MITF TRPM1 promoter activation in melanoma cells; 300,000 tested, 0.75% active; AID 588334; activation, % at 12.5 µM; SK-MEL-5 TRPM1-promoter luciferase, 24 h; % of positive control, neutral wells = 0;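 active = mean activation of at least 80% with every replicate also reaching 80%; inconclusive = mean reaches 80% but some replicate falls short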
esBAF inh: SWI/SNF esBAF complex inhibition | AID 602393 | mouse ES cells, Bmi1-luciferase knock-in reporter, 24 h; 100% = twice the neutral-well signal | 350,000 tested, 2% active | reporter increase, % at 12.5 µM; in the data active = activation above about 40%; inconclusive = no clear call, values can overlap the other calls;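 also: a rise in the Bmi1 reporter signal indicates esBAF inhibition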
TRPM1 prom inh: inhibitors of MITF-driven TRPM1 promoter in melanoma cells | SK-MEL-5 TRPM1 promoter luciferase, 24 h | inhibition, % at 12.5 µM | 330,000 tested, 0.83% active;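 active = mean inhibition across replicates of 60% or more, whatever share of single replicates reaches that level; inconclusive = some that reach 60%, reason not given; inactive = mean inhibition across replicates below 60%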
Statin myotox sup: suppression of simvastatin myotoxicity; C2C12 myotubes + simvastatin, ATP luminescence, 48 h; scaled: DMSO 0, geranylgeraniol control 100; rescue of ATP level, % at 7.49 µM; 330,000 tested, 0.78% active; AID 602340;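 active = mean ATP rescue above about 67%, or every replicate alone reaching that limit, limit read from the data, passing the limit was not always enough; inconclusive = no clear call, values can overlap the other calls; inactive = mean under the limit and some replicate under it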;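 also: myotubes were challenged with 10 µM simvastatin during compound exposure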
Wnt act: Wnt/beta-catenin pathway activation | Wnt/beta-catenin reporter cell assay, activator, plate reader | activation, % at 9.35 µM | 300,000 tested, 1.2% active; in the data active = activation above about 30%, passing the limit was not always enough; inconclusive = no clear call, values can overlap the other calls
Of the large screens only hits and unclear results are named; the others gave an inactive call; ! = not active in a repeat. The list is not random: actives were taken first. Their share in the collection is about 4%.

O=C(OCC(=O)N1CCCC1)c1cc2c(cc1[N+](=O)[O-])OCCO2	none
CCCc1ccc(-c2ccc(-c3noc(-c4ccncc4)n3)cc2)nc1	none (no result: MITF act)
c1ccc(-n2ncc3c(NCCN4CCOCC4)ncnc32)cc1	esBAF inh 46.9, Wnt act 47.2
C[C@H]1CN([C@@H](C)CO)C(=O)Cc2cc(NC(=O)c3ccncc3)ccc2O[C@H]1CN(C)Cc1ccncc1	none (no result: LMP1 NFkB inh, MITF act, TRPM1 prom inh, Wnt act)
O=C(N[C@H]1CC[C@H](CCn2cc(C3CCCCC3)nn2)O[C@@H]1CO)c1cccnc1	none (no result: LMP1 NFkB inh, MITF act, TRPM1 prom inh, Wnt act)
Cc1sc2ncnc(SCC(=O)c3cccs3)c2c1C	esBAF inh 60, Wnt act 38
O=C(Nc1ccccc1)c1cc(-c2ccccc2Cl)no1	esBAF inh 55.8 (no result: Statin myotox sup)
CCOC(=O)CC1=Nc2ccccc2NC(=O)C1	none (no result: MITF act)
O=C(CSCc1cccc(CSCC(=O)Nc2ccccc2)n1)Nc1ccccc1	none (no result: Wnt act)
COc1cccc(-n2c(SCC(=O)N3CCCCC3)nc3c([nH]c4ccccc43)c2=O)c1	none
O=C(Nc1ccccc1)Nc1cccc2cccnc12	esBAF inh 85 (no result: MITF act, Wnt act)
CC(OC(=O)Nc1cccc(Cl)c1)C(=O)OC1CCCCC1 (configuration not stated)	esBAF inh 53.5
Fc1ccc2nc(Nc3nc4cc5c(cc4s3)OCCO5)sc2c1	MITF act 85 (no result: esBAF inh, Statin myotox sup, Wnt act)
Cc1c(-c2nc(N)nc(Nc3ccccc3F)n2)oc2ccccc12	MITF act 122, esBAF inh 48 (no result: Wnt act)
COCCNC(=O)C[C@@H]1CC[C@H]2[C@@H](COc3ccc(NC(=O)Nc4ccccc4)cc3C(=O)N2C)O1	none (no result: LMP1 NFkB inh, MITF act, TRPM1 prom inh, Wnt act)
C[C@@H]1CN([C@@H](C)CO)C(=O)c2cc(-c3ccc(C#N)cc3)cnc2O[C@H]1CN(C)Cc1ccncc1	none (no result: LMP1 NFkB inh, MITF act, TRPM1 prom inh, Wnt act)
Cc1ccsc1/C=N/Nc1ccc(C(=O)O)cc1	TRPM1 prom inh inconclusive
COc1ccc(C(C#N)=Cc2ccc(N(C)CCC#N)cc2)cc1	esBAF inh 77, Wnt act 31 (no result: MITF act, TRPM1 prom inh)
O=C(NCC(c1cccs1)N1CCOCC1)c1cc(=O)[nH]c2ccccc12 (configuration not stated)	none
CC(Cc1cccs1)NC(=O)Nc1ccccc1 (configuration not stated)	none (no result: Wnt act)
CNC[C@H](CC1CCCCC1)NC[C@H](CO)NCC1(c2ccccc2)CC1	TRPM1 prom inh 66
CC(C)[n+]1ccn(C2=C([O-])c3ccccc3C(=O)/C2=N\S(=O)(=O)c2ccccc2)c1	none (no result: MITF act, esBAF inh, Statin myotox sup)
CNC[C@H]1Oc2cc(C#CC(C)C)ccc2S(=O)(=O)N([C@@H](C)CO)C[C@H]1C	none (no result: LMP1 NFkB inh, MITF act, TRPM1 prom inh, Wnt act)
Cc1ccc2oc(C(=O)N3CCCCCC3)c(C)c2c1	MITF act 123.7, esBAF inh 63.8
O=C(Nc1cccc([N+](=O)[O-])c1)c1ccc2c(c1)OCCO2	Wnt act 47.3 (no result: esBAF inh, Statin myotox sup)
COC(=O)c1ccc(COc2ccc3c(C)c(C)c(=O)oc3c2C)o1	esBAF inh 23 (no result: LMP1 NFkB inh, MITF act, TRPM1 prom inh, Statin myotox sup, Wnt act)
Cn1nnnc1Sc1ncnc2scc(-c3cccc4c3sc3ccccc34)c12	none
COc1ccc(S(=O)(=O)Nc2ccc3c(c2)C(=O)N([C@H](C)CO)C[C@@H](C)[C@H](CN(C)S(=O)(=O)c2cccs2)OCCCC[C@H](C)O3)cc1	Statin myotox sup 102 (no result: LMP1 NFkB inh, MITF act, TRPM1 prom inh, Wnt act)
Cc1cc2nc(-c3ccc(SCc4ccc(C(=O)O)cc4)nc3)[nH]c2cc1C	none (no result: esBAF inh, Statin myotox sup)
Cc1cc2nc(-c3ccc(SCC(=O)N4CCc5ccccc54)nc3)[nH]c2cc1C	esBAF inh 75.4
CC(Cc1cccs1)NC(=O)Nc1ccc(Cl)cc1 (configuration not stated)	Wnt act 58 (no result: esBAF inh, Statin myotox sup)
O=C(Nc1ccc([N+](=O)[O-])cc1)c1ccccc1F	none (no result: esBAF inh, Statin myotox sup)
CCC(C)NC(=O)c1cc2cc3ccc(OC)cc3nc2s1 (configuration not stated)	Wnt act 45
CC1CC1C(=O)Nc1cc(C(F)(F)F)ccc1N1CCOCC1 (configuration not stated)	none (no result: esBAF inh, Statin myotox sup)
Cc1sc2ncnc(NCC3COc4ccccc4O3)c2c1C (configuration not stated)	LMP1 NFkB inh 48.6 (no result: esBAF inh, Statin myotox sup, Wnt act)
O=C(Nc1ccc2nc(-c3ccco3)[nH]c2c1)c1ccco1	Wnt act 37 (no result: MITF act)
CN(C)c1nc(Oc2ccc(C(=O)OCC(=O)Nc3ccccc3)cc2)nc(N(C)C)n1	Statin myotox sup 119 (no result: Wnt act)
CCCOc1ccc(N)cc1N	LMP1 NFkB inh 54 (no result: Wnt act)
Nc1c(-c2cccc(Cl)c2)cnc2c(-c3ccccc3)cnn12	esBAF inh 60.0, Wnt act 44.8
O=C(NCCc1ccc(Cl)cc1)c1ccc(Br)s1	MITF act inconclusive, esBAF inh 64
O=C(O)CCCN1C(=O)c2ccc(C(=O)c3cccc([N+](=O)[O-])c3)cc2C1=O	none
COc1ccccc1C(=O)Nc1nnc(SCC(=O)NCC2CCCO2)s1 (configuration not stated)	MITF act inconclusive, Wnt act 34
O=C(O)c1ccc2c(c1)C(=O)N(c1ccc(OCc3ccccc3)cc1)C2=O	none (no result: MITF act)
Cc1ccc(NC(=O)CN2C(=O)COc3ccc(C)cc32)nc1	Statin myotox sup 81
CCc1sc(C(=O)Nc2ccc(F)cc2C)cc1C	none (no result: esBAF inh, Statin myotox sup, Wnt act)
C(=N\Nc1nc(-c2ccccc2)cs1)/c1ccco1	MITF act 97 (no result: esBAF inh, Statin myotox sup, Wnt act)
O=C(CN1CCN(c2ncc(C(F)(F)F)cc2Cl)CC1)N1CCN(c2ncc(C(F)(F)F)cc2Cl)CC1	none (no result: esBAF inh, Statin myotox sup, Wnt act)
COc1ccc(C(=O)Nc2ccccc2C(=O)NCCCn2ccnc2)cc1	none (no result: MITF act, Statin myotox sup)
COc1cc2c3nnc(-c4ccc(F)cc4)c-3cn(Cc3ccc(F)cc3)c2cc1OC	TRPM1 prom inh 73.1
CCOc1ccccc1C(=O)N/N=C/c1cccc2cccnc12	none (no result: MITF act)
Cn1cc(CNCc2ccc(OC(F)(F)F)cc2)c(-c2ccc3c(c2)OCCO3)n1	none
CCCCn1c(=N)n(CC(=O)c2ccc(Br)s2)c2ccccc21	TRPM1 prom inh 89.8
CCNc1oc(COc2ccccc2F)nc1C#N	esBAF inh 52 (no result: Wnt act)
COc1cccc(S(=O)(=O)N(C)C[C@@H]2OCc3ccccc3-c3ccccc3C(=O)N([C@@H](C)CO)C[C@H]2C)c1	none (no result: LMP1 NFkB inh, MITF act, TRPM1 prom inh, Statin myotox sup, Wnt act)
CC(C)NC1=C(Cl)C(=O)c2ccccc2C1=O	TRPM1 prom inh 80 (no result: Wnt act)
O=C(CCCCC(=O)NN=Cc1ccccc1O)NN=Cc1ccccc1O	Statin myotox sup 106 (no result: esBAF inh)
COc1ccc2nc(NC(=O)Nc3ccccc3)sc2c1	Wnt act 56!
CCC(=O)c1ccc(OCc2ccc(C(=O)OC)cc2)c(OC)c1	none (no result: Wnt act)
Cc1ccnc(NC(=O)c2ccc(Br)s2)c1	Wnt act 35
S=C(Nc1ccccc1)Nc1nc2ccccc2n1CCOc1ccc(Br)cc1	none
Cc1ccc2c(c1)C(=C(C#N)C#N)CCN2	none (no result: esBAF inh, Statin myotox sup)
O=C(NCc1ccncc1)c1ccc2nc([C@@H]3O[C@H](CO)[C@H](O)[C@H](O)[C@H]3O)[nH]c2c1	none (no result: LMP1 NFkB inh, MITF act, TRPM1 prom inh)
CC(OC(=O)C1CCCCC1)C(=O)Nc1cccc(Cl)c1 (configuration not stated)	none
Cc1ccccc1SCC(=O)OCC(=O)Nc1ccc(N(C)C)cc1	none (no result: esBAF inh, Statin myotox sup)
COc1ccc(-c2csc(N(C)C(=O)c3cccs3)n2)cc1	MITF act 97, esBAF inh inconclusive, Wnt act 38
Cc1nc2ccc(NC(=O)CCC3CCCC3)cc2s1	esBAF inh 50
Cc1ccc(NC(=O)c2ccc([N+](=O)[O-])s2)cc1S(=O)(=O)N1CCOCC1	TRPM1 prom inh 92
